Measured values as given in publication PMC7826789 (International Journal of Molecular Sciences, 2021).

Assays:
Conditions in all cases: Compound Concentration (nM):1000
CSNK2A2 = tested on: CSNK2A2
CTK = tested on: T1, CTK
T1 construct: gene MATK

DAPK1 = tested on: DAPK1
DAPK2 = tested on: DAPK2
DAPK3 = tested on: DAPK3
DCAMKL1 = tested on: T2, DCAMKL1
T2 construct: gene DCLK1

DCAMKL2 = tested on: T3, DCAMKL2
T3 construct: gene DCLK2

DCAMKL3 = tested on: T4, DCAMKL3
T4 construct: gene DCLK3

DDR1 = tested on: DDR1
DDR2 = tested on: DDR2
DLK = tested on: T5, DLK
T5 construct: gene MAP3K12

DMPK2 = tested on: T6, DMPK2
T6 construct: gene CDC42BPG

DMPK = tested on: DMPK
DRAK1 = tested on: T7, DRAK1
T7 construct: gene STK17A

DRAK2 = tested on: T8, DRAK2
T8 construct: gene STK17B

DYRK1A = tested on: DYRK1A
DYRK1B = tested on: DYRK1B
DYRK2 = tested on: DYRK2
EGFR(E746-A750del) = tested on: EGFR(E746-A750del)
EGFR(G719C) = tested on: EGFR(G719C)
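Note: KINOMEscan scanMAX binding as percent activity remaining versus control; lower means stronger binding.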

| Compound | Percent Control (CSNK2A2) [%] | Percent Control (CTK) [%] | Percent Control (DAPK1) [%] | Percent Control (DAPK2) [%] | Percent Control (DAPK3) [%] | Percent Control (DCAMKL1) [%] | Percent Control (DCAMKL2) [%] | Percent Control (DCAMKL3) [%] | Percent Control (DDR1) [%] | Percent Control (DDR2) [%] | Percent Control (DLK) [%] | Percent Control (DMPK2) [%] | Percent Control (DMPK) [%] | Percent Control (DRAK1) [%] | Percent Control (DRAK2) [%] | Percent Control (DYRK1A) [%] | Percent Control (DYRK1B) [%] | Percent Control (DYRK2) [%] | Percent Control (EGFR(E746-A750del)) [%] | Percent Control (EGFR(G719C)) [%] |
| --- | --- | --- | --- | --- | --- | --- | --- | --- | --- | --- | --- | --- | --- | --- | --- | --- | --- | --- | --- | --- |
| Cl.O=C(Nc1ccc(Oc2ccc3[nH]c(NC(=O)c4ccccc4)nc3c2)cc1)Nc1cc(C(F)(F)F)ccc1F [GW709042A] | 72 | 100 | 100 | 100 | 100 | 92 | 96 | 100 | 0 | 16 | 77 | 86 | 100 | 100 | 100 | 100 | 100 | 97 | 94 | 71 |
| CCS(=O)(=O)c1ccc(OC)c(Nc2ncc(-c3cccc(F)c3)o2)c1 [GW621970X] | 1.4 | 100 | 100 | 100 | 100 | 100 | 98 | 100 | 55 | 100 | 71 | 100 | 100 | 100 | 100 | 61 | 67 | 41 | 73 | 100 |
| CC(C)COC(=O)c1ccc2c(c1)/C(=C/Nc1ccc(S(N)(=O)=O)cc1)C(=O)N2 [GW416981X] | 1.5 | 100 | 24 | 9.4 | 9.8 | 38 | 100 | 4.6 | 100 | 100 | 14 | 100 | 100 | 0.3 | 5.5 | 26 | 45 | 18 | 82 | 4.6 |
| Cc1cc(O)cc(C)c1/C=C/c1cncc(C(N)=O)c1 [GW435821X] | 78 | 98 | 100 | 100 | 100 | 87 | 100 | 100 | 40 | 74 | 90 | 100 | 100 | 100 | 100 | 93 | 100 | 75 | 69 | 89 |
| CN(C)CCNC(=O)Nc1ccc(N(C)c2ccnc(Nc3ccc(CS(C)(=O)=O)cc3)n2)cc1.Cl [GW830900A] | 62 | 86 | 94 | 100 | 100 | 89 | 100 | 100 | 73 | 17 | 67 | 91 | 100 | 100 | 100 | 100 | 100 | 85 | 92 | 96 |
| Cl.c1ccc(Cc2nc3ccc(Nc4ncnc5ccccc45)cc3[nH]2)cc1 [GR269666A] | 100 | 100 | 100 | 99 | 96 | 90 | 100 | 100 | 100 | 100 | 83 | 100 | 100 | 68 | 100 | 100 | 100 | 73 | 70 | 0 |
| COc1cc(C)c(N(C)C(=O)CN(C)C)cc1Nc1nc(Nc2cccc(F)c2C(N)=O)c2cc[nH]c2n1 [GSK2219385] | 81 | 100 | 85 | 73 | 71 | 78 | 100 | 100 | 78 | 100 | 80 | 99 | 84 | 88 | 83 | 60 | 100 | 100 | 100 | 98 |
| O=C1Nc2ccc(C(=O)c3ccco3)cc2C1=Cc1cc(Cl)c(O)c(Cl)c1 [GW406108X] | 19 | 92 | 22 | 9.2 | 10 | 80 | 94 | 100 | 100 | 93 | 42 | 100 | 100 | 80 | 32 | 0.4 | 1.9 | 41 | 86 | 73 |
| CCS(=O)(=O)c1ccc(OC)c(Nc2ncc(-c3cccc(OC)c3)o2)c1 [GW580509X] | 4.4 | 100 | 100 | 90 | 100 | 81 | 100 | 100 | 59 | 100 | 88 | 100 | 100 | 100 | 100 | 39 | 41 | 23 | 81 | 100 |
| COc1ccccc1-c1cc(/C=C2\C(=O)Nc3ncc(Br)cc32)cc(Br)c1O [GW442130X] | 72 | 99 | 100 | 88 | 88 | 100 | 100 | 89 | 92 | 100 | 100 | 100 | 100 | 85 | 100 | 59 | 68 | 95 | 100 | 100 |
| CN(C)c1cc2c(Nc3ccc4c(cnn4Cc4ccccc4)c3)ncnc2cn1 [GW282974X] | 65 | 100 | 100 | 91 | 100 | 85 | 100 | 100 | 66 | 100 | 82 | 48 | 95 | 69 | 100 | 93 | 100 | 73 |  |  |
| COc1cc2ncn(-c3cc(O[C@H](C)c4ccccc4Cl)c(C(N)=O)s3)c2cc1OC [GSK237701A] | 34 | 78 | 55 | 81 | 79 | 77 | 100 | 100 | 100 | 74 | 59 | 91 | 100 | 100 | 89 | 92 | 100 | 68 | 85 | 64 |
| COc1cc(/C=N/Nc2ncnc3[nH]ncc23)ccc1O [GW578748X] | 7.7 | 97 | 78 | 75 | 48 | 68 | 100 | 68 | 100 | 100 | 71 | 100 | 100 | 7 | 9.9 | 12 | 69 | 2.5 | 90 | 52 |
| Cl.O=C(Nc1ccc(Oc2ccc3[nH]c(NC(=O)c4ccco4)nc3c2)cc1)Nc1cc(C(F)(F)F)ccc1F [GW683134A] | 91 | 100 | 100 | 83 | 89 | 87 | 100 | 82 | 0 | 5.1 | 86 | 82 | 100 | 100 | 100 | 100 | 93 | 83 | 92 | 100 |
| Cl.O=S1CCN(Cc2ccc(-c3ccc4ncnc(Nc5ccc(OCc6ccccc6)c(F)c5)c4c3)o2)CC1 [GW576924A] | 100 | 100 | 100 | 100 | 100 | 89 | 100 | 100 | 100 | 100 | 90 | 100 | 100 | 100 | 100 | 100 | 100 | 91 | 14 | 0 |
| COC(=O)Nc1nc2ccc(Oc3ccc(NC(=O)Nc4cc(C(F)(F)F)ccc4F)cc3)cc2s1.Cl [GW693917A] | 68 | 91 | 95 | 100 | 100 | 95 | 86 | 100 | 0 | 5.8 | 64 | 73 | 100 | 100 | 99 | 82 | 100 | 62 | 88 | 98 |
| CCn1c(-c2nonc2N)nc2c(C#CC(C)(C)O)nc(OCCNC)cc21.Cl [GSK949675] | 97 | 100 | 100 | 100 | 100 | 100 | 100 | 66 | 100 | 100 | 86 | 100 | 100 | 100 | 100 | 70 | 100 | 87 | 97 | 100 |
| COc1cccc(-n2ncc3c(N/N=C/c4ccncc4)ncnc32)c1 [GW784752X] | 2.9 | 99 | 100 | 94 | 93 | 86 | 100 | 71 | 100 | 100 | 82 | 100 | 100 | 73 | 87 | 18 | 95 | 17 | 75 | 90 |
| NS(=O)(=O)c1ccc(Nc2ncc(-c3ccccc3)o2)cc1 [GW572399X] | 53 | 100 | 100 | 100 | 100 | 83 | 100 | 100 | 100 | 100 | 81 | 100 | 100 | 85 | 100 | 92 | 81 | 57 | 98 | 100 |
| CN1CCN(C(=O)c2ccc(NC(=O)Nc3ccc(N(C)c4ccnc(Nc5ccc(CS(C)(=O)=O)cc5)n4)cc3)cc2)CC1.Cl [GW830263A] | 63 | 100 | 95 | 100 | 100 | 97 | 79 | 100 | 0 | 0 | 30 | 64 | 100 | 100 | 100 | 62 | 91 | 75 | 87 | 95 |
| CC1=C(C(=O)Nc2ccc3[nH]ncc3c2)C(c2ccc3ccccc3c2)CC(=O)N1 (stereo not drawn) [GSK270822A] | 80 | 54 | 95 | 100 | 100 | 90 | 74 | 94 | 79 | 90 | 68 | 94 | 100 | 95 | 84 | 92 | 83 | 66 | 100 | 53 |
| Nc1ncnc2occ(-c3ccc(NC(=O)Nc4cc(C(F)(F)F)ccc4F)cc3)c12 [GW770249X] | 93 | 70 | 100 | 100 | 98 | 78 | 76 | 100 | 0 | 1.3 | 90 | 96 | 100 | 100 | 96 | 100 | 100 | 86 | 91 | 89 |
